# Screening data as filed in PubChem BioAssay.
# Compounds with a hit are over-represented: about 19% of the library has one in this group of screens.
# TDP1 cell CPT – growth inhibition of DT40 Tdp1-/-;hTDP1 cells with camptothecin (screen for TDP1 inhibitors); chicken DT40 Tdp1-/-;hTDP1 cells + 20 nM CPT, ATP luminescence, 48 h; Potency, µM (doses to about 46.2 µM), without a hit: at the highest dose activity change, negative = growth inhibition, most hits filed as inhibitors; 420,000 compounds, 12% hits; also: potency is read from the fitted curve at half-maximal effect; nearly all actives have a fitted effect of over 55% in size
#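 Chicken DT40 Tdp1-/- cells stably complemented with human TDP1 were seeded at 400 cells/well in medium containing 20 nM camptothecin, exposed to pin-transferred compounds, and grown at 37 °C for at least 48 hr. Viability was read as ATP luminescence.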
# HT1080-NT tox – kills 2HG-producing HT-1080-NT fibrosarcoma cells; HT-1080-NT fibrosarcoma viability, CellTiter-Glo ATP luminescence, 48 h; Potency, µM (highest dose often 46.1 µM), inactives show top-dose activity, negative = less viability, usual class: cytotoxic; 360,000 compounds, 1.6% hits;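 also: NT is the 2HG producing partner of a matched IDH1 knockdown line; potency is read from the fitted curve at half-maximal effect; 0% = DMSO-treated cells and -100% = media-only wells without cells; nearly all actives have a fitted effect of over 55% in size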
#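 Compounds were tested in concentration-response format on HT-1080-NT cells for 48 hours at 37 degrees C. Cell viability came from CellTiter-Glo luminescence; curves were classified by r2, response magnitude and activity.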
# TDP1 cell noCPT – qHTS for Inhibitors of human tyrosyl-DNA phosphodiesterase 1 (TDP1): qHTS in cells in absence of CPT; DT40 Tdp1-/- hTDP1 cells, no CPT, ATP luminescence, 48 h; Potency, µM (doses to about 46.2 µM), for the others: at the top dose activity change, negative = growth inhibition, usual class: inhibitors; 420,000 compounds, 15% hits; also: potency is read from the fitted curve at half-maximal effect; nearly all actives have a fitted effect of over 55% in size
#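 Seeded 400 DT40-hTDP1 cells/well (vehicle DMSO, no 20 nM CPT); pinned compounds; ≥48 hr at 37 °C; CellTiter-Glo luminescence as viability measure.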
# IL-1B inflam inh – blocks inflammasome-driven IL-1 beta release. THP-1 LPS/ATP IL-1B secretion, AlphaLISA, 16 h; stronger effect = lower value. activity change, % at 57.5 µM. 360,000 compounds, 4.7% hits. AID 743279; in the data active = activity change below about -50%; inconclusive = mostly about -30% to -49%
#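 Secreted IL-1B measured by AlphaLISA bead assay after 16 h compound exposure of THP-1 cells; compounds (final up to 57.5 uM) added 1 h before LPS (250 ng/mL) and ATP (1.25 mM) stimulation; lower signal means less secretion.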
# HT1080 IDH1KD tx – toxicity to HT-1080 IDH1 knockdown cells (counter line); HT-1080 IDH1 knockdown viability, ATP luminescence, 48 h; Potency, µM (series often up to 46.1 µM), inactives show at the top dose activity, negative = toxicity, usual class: cytotoxic; 360,000 compounds, 2% hits;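 also: potency is read from the fitted curve at half-maximal effect; 0% = DMSO wells and -100% = cell-free medium wells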
#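 HT-1080-IDH1KD cells (IDH1 knocked down), 750/well in RPMI with 5% FBS, treated with compound 48 h at 37 degrees C. Viability by CellTiter-Glo luminescence, normalised to DMSO and no-cell wells; concentration-response curves classed.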
# * = called active by the depositor; ? = inconclusive; nt = no result given; ! = not active in a repeat; [ ] = dose if it differs, or a comment. Unless noted, calls follow the shape of the dose curve; as a rule, active = well fitted curve in the direction sought with a large enough effect; inconclusive = small, poorly fitted or top-dose-only effect, or another doubt; inactive = no such curve, though single readings can be large; an effect the other way counts as inactive or inconclusive. Unless noted, % is scaled to controls: 0 for no effect and ±100 for the full control effect.
SMILES,TDP1 cell CPT,HT1080-NT tox,TDP1 cell noCPT,IL-1B inflam inh,HT1080 IDH1KD tx
COCCn1c(=O)c(-c2cn(C)c3ccccc23)nc2cncnc21,2%,nt,-13%,nt,nt
Cc1cccc(N2CC(C(=O)Nc3ccc(S(=O)(=O)N4CCOCC4)cc3)CC2=O)c1C (configuration not stated),-22%,-2%,2%,9,2%
CCOc1cc(N2CCOCC2)c(OCC)cc1NC(=O)CN1CCC(Cc2ccccc2)CC1,23µM*,-1%,?,?,0%
O=C(c1cc(-c2ccc(Cl)cc2)nc2ccccc12)N1CCC1,18µM*,-6%,16µM*,-7,-13%
COc1ccc2sc(N(CCCN(C)C)C(=O)c3ccc(C(=O)c4ccccc4)cc3)nc2c1,16µM*,?,?,-88*,?
Cc1coc(NC(=O)CSc2nc(-c3ccc(Cl)cc3)cc(C(F)(F)F)c2C#N)n1,21µM*,?,?,43,-24%
Cn1c(=O)[nH]c(=O)c2c1nc(N1CCOCC1)n2CC(O)COc1ccc2ccccc2c1 (configuration not stated),-26%,-16%,?,19,-17%
O=C(c1ccco1)N1CCN(Cc2cc(=O)c(OCc3ccc([N+](=O)[O-])cc3)co2)CC1,1%,2%,-9%,12,-3%
CN1C[C@@H]2C[C@H]1CN2c1cc2c(cc1F)c(=O)c(C(=O)O)cn2C1CC1,6.7µM*,nt,6.7µM*,nt,nt
Oc1ccccc1C1=Nc2ccccc2N=C(c2cccs2)C1,-11%,-22%,-8%,-7,?
CCN(CCCNC(=O)c1cc2c(=O)n(C)c3ccccc3c2s1)c1ccccc1,?,nt,15µM*,nt,nt
Cc1ccc(C(=O)/C=C/C(=O)O)cc1,?,?,26µM*,-6,?
CC(C)CN(CCNC(=O)CN1C(=O)CSc2ccc(S(=O)(=O)N3CCOCC3)cc21)CC(C)C,18µM*!,12%,21µM*!,0,12%
CCc1ccccc1NC(=O)Cn1nnc(C(=O)NCc2cccs2)c1N,3.7µM*,5.8µM*,3.3µM*,28,4.1µM*
CCc1ccc(NS(=O)(=O)c2ccc(OC)c(C)c2)cc1,?,-13%,23µM*,6,-29%
Cc1ccc(C)c(-n2cc(CNC(C)Cn3cncn3)c(-c3ccccc3)n2)c1 (configuration not stated),?,1%,?,-18,-14%
O=C(NCCc1ccc(F)cc1)c1cccc2c1C(=O)c1ccc(N3CCC(Cc4ccccc4)CC3)cc1S2(=O)=O,?,3%,?,9,-1%
COc1ccc(-c2cc(-c3c(O)c(OC)c4occc4c3OC)[nH]n2)cc1,5.8µM*,?,5.8µM*,?,?
CCOc1ccc2nc(NC(=O)c3ccc(OCC4CCCO4)cc3)sc2c1 (configuration not stated),4.1µM*,?,5.8µM*,-19,?
O=C(Nc1cc(Cl)cc(Cl)c1)c1cnn2c1NC(=C1CC1)C=C2C(F)F,-25%,nt,-19%,nt,nt
N/C(=N\OC(=O)c1cccc2ccccc12)c1ccccn1,?,?,?,30,26µM*
Cc1ccc(O)c(-n2nc3ccccc3n2)c1,2%,3%,-11%,0,-1%
CCc1c2ccccc2nn1-c1ccccc1C(=O)C(C)=O,16%,-1%,-3%,-4,-2%
Cc1cccc(C(=O)OC(C)C(=O)N2CCN(Cc3ccccc3)CC2)c1 (configuration not stated),?,8%,?,-12,14%
CN(C)CCCN(C(=O)c1ccc(Br)s1)c1nc2cc3c(cc2s1)OCCO3,29µM*,-10%,?,-93*,?
SMILES,TDP1 cell CPT,HT1080-NT tox,TDP1 cell noCPT,IL-1B inflam inh,HT1080 IDH1KD tx
O=C(CCN1C(=O)C2CCCCC2C1=O)Nc1ccc(F)c(F)c1F (configuration not stated),-2%,5%,-25%,16,18%
CN(C)c1ccc(C(c2ccc(N(C)C)cc2)c2ccc([N+](=O)[O-])cc2)cc1,?,-5%,?,-50*,10%
Cc1ccc(-n2c(O)c(/C=N/NC(=O)C3COc4ccccc4O3)c3ccccc3c2=O)cc1 (configuration not stated),?,-9%,26µM*,45,-14%
O=S(=O)(c1ccc2nc(-c3ccccc3)[nH]c2c1)N1CCN(c2cccc(Cl)c2)CC1,2%,?,?,24,-23%
C#CC[N+](C)(C)CCCCCCCCCC,2.1µM*,?,2.3µM*,-80*,12µM*
O=C(O)c1ccc(Oc2c(C(F)(F)F)oc3cc(O)ccc3c2=O)cc1,-10%,-17%,-20%,26,-23%
COCCCOc1cc(NCc2ccccc2)c2ncn(C(C)C)c2c1,3%,0%,-18%,-1,1%
Cc1nnc2n(c1=O)C(CS(=O)(=O)c1ccccc1)CS2 (configuration not stated),2%,-8%,-12%,10,-3%
Cc1cc(=O)[nH]c(N/N=C/c2c[nH]c3ccccc23)n1,?,1%,?,14,-2%
N#C/C(=C/c1cn(-c2ccccc2)nc1-c1cccc(OCc2ccccc2)c1)C(=O)NCCCn1ccnc1,?,-28%,?,-75*,?
COC(=O)c1cc(S(=O)(=O)NCc2ccc(F)cc2)cn1C,-21%,-8%,-5%,38,-2%
O=C(N/N=C/c1ccc2c(c1)OCO2)c1ccc2ccccc2n1,-7%,-13%,-23%,0,?
O=C(Nc1ccc2ccccc2c1)C(c1ccccc1)n1c(=O)c(-c2cc3ccccc3[nH]2)nc2ccccc21 (configuration not stated),?,-28%,16µM*,67,-19%
CCOc1ccccc1NC(=O)c1c(NC(=O)c2cccc(C)c2)sc2c1CCCC2,?,nt,23µM*,nt,nt
Cc1ccc(NC(=O)C2CCN(S(C)(=O)=O)CC2)cc1Cl,-13%,-15%,-4%,-61*,-4%
CCOC(=O)c1[nH]c2ccccc2c1NC(=O)c1ccc(OCC)cc1,-8%,nt,1%,nt,nt
CCN(CC)S(=O)(=O)c1ccc(NC2c3ccccc3C(=O)N2Cc2ccco2)cc1 (configuration not stated),21µM*,-11%,12µM*,-24,-4%
Cc1[nH]n2c(=O)c3c(nc2c1-c1ccc(Cl)cc1)CCC3,12µM*,-11%,21µM*,5,-12%
O=C(NCc1nnc2n1CCN(Cc1cccc(Cl)c1)CC2)c1cccc(F)c1,5.2µM*,nt,4.1µM*,nt,nt
CCOc1ccc(-n2c(SCC(=O)N3CCC(C(=O)O)CC3)nc3ccccc3c2=O)cc1,-8%,23%,-17%,6,13%
